Data from the supplement of paper PMC11402862.

Experiments:
Assay in all cases: luciferase reporter transactivation, fold of solvent control; higher = stronger receptor activation
Conditions in all cases: HEK293T, exposure time: 24 h
CAR LBD (GAL4 fusion) = test system: CAR LBD (GAL4 fusion)
Summary of the method: (§1)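 HEK293T cells (2 × 10^4 cells/well, 96-well plates, DMEM with 10% FBS, 37 °C, 5% CO2) were transiently transfected with TransIT-LT1. Each well received a GAL4 fusion of one human nuclear receptor ligand-binding domain, a GAL4-(UAS)5-TK firefly luciferase reporter and a Renilla luciferase plasmid. Cells were exposed for 24 h to compound between 1 and 500 µM in DMEM with 0.5% DMSO. Transactivation was firefly/Renilla luciferase as fold of solvent control, averaged over biological replicates.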

[1] = test system: LXRalpha LBD (GAL4 fusion)
Summary of the method: as §1

[2] = test system: PPARdelta LBD (GAL4 fusion)
Summary of the method: as §1

PXR LBD (GAL4 fusion) = PXR LBD (GAL4 fusion) (UniProt O75469)
Summary of the method: as §1

RARalpha (GAL4 fusion) = test system: RARalpha (GAL4 fusion)
Summary of the method: as §1

PXR LBD (GAL4 fusion), sequence (O75469 whole entry, looked up, the tested form may be a part): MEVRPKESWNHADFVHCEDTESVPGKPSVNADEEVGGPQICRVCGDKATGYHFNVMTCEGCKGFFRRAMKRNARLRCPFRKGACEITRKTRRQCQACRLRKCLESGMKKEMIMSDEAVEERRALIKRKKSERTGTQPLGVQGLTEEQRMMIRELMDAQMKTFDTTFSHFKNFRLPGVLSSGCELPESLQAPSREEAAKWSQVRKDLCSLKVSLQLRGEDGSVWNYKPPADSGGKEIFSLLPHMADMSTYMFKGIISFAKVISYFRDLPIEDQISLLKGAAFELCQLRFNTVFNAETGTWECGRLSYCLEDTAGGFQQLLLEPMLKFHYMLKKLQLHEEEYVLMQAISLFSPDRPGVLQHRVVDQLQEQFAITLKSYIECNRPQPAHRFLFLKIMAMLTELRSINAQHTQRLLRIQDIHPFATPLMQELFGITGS

Row | SMILES | luciferase reporter transactivation (CAR LBD (GAL4 fusion); concentration: 1 µM) | luciferase reporter transactivation (CAR LBD (GAL4 fusion); concentration: 5 µM) | luciferase reporter transactivation (CAR LBD (GAL4 fusion); concentration: 10 µM) | luciferase reporter transactivation (CAR LBD (GAL4 fusion); concentration: 25 µM) | luciferase reporter transactivation (CAR LBD (GAL4 fusion); concentration: 50 µM) | luciferase reporter transactivation (CAR LBD (GAL4 fusion); concentration: 100 µM) | luciferase reporter transactivation (CAR LBD (GAL4 fusion); concentration: 250 µM) | luciferase reporter transactivation (CAR LBD (GAL4 fusion); concentration: 500 µM) | luciferase reporter transactivation ([1]; concentration: 1 µM) | luciferase reporter transactivation ([1]; concentration: 5 µM) | luciferase reporter transactivation ([1]; concentration: 10 µM) | luciferase reporter transactivation ([1]; concentration: 25 µM) | luciferase reporter transactivation ([1]; concentration: 50 µM) | luciferase reporter transactivation ([1]; concentration: 100 µM) | luciferase reporter transactivation ([1]; concentration: 250 µM) | luciferase reporter transactivation ([1]; concentration: 500 µM) | luciferase reporter transactivation ([2]; concentration: 1 µM) | luciferase reporter transactivation ([2]; concentration: 5 µM) | luciferase reporter transactivation ([2]; concentration: 10 µM) | luciferase reporter transactivation ([2]; concentration: 25 µM) | luciferase reporter transactivation ([2]; concentration: 50 µM) | luciferase reporter transactivation ([2]; concentration: 100 µM) | luciferase reporter transactivation ([2]; concentration: 250 µM) | luciferase reporter transactivation ([2]; concentration: 500 µM) | luciferase reporter transactivation (PXR LBD (GAL4 fusion); concentration: 1 µM) | luciferase reporter transactivation (PXR LBD (GAL4 fusion); concentration: 5 µM) | luciferase reporter transactivation (PXR LBD (GAL4 fusion); concentration: 10 µM) | luciferase reporter transactivation (PXR LBD (GAL4 fusion); concentration: 25 µM) | luciferase reporter transactivation (PXR LBD (GAL4 fusion); concentration: 50 µM) | luciferase reporter transactivation (PXR LBD (GAL4 fusion); concentration: 100 µM) | luciferase reporter transactivation (PXR LBD (GAL4 fusion); concentration: 250 µM) | luciferase reporter transactivation (PXR LBD (GAL4 fusion); concentration: 500 µM) | luciferase reporter transactivation (RARalpha (GAL4 fusion); concentration: 1 µM) | luciferase reporter transactivation (RARalpha (GAL4 fusion); concentration: 5 µM) | luciferase reporter transactivation (RARalpha (GAL4 fusion); concentration: 10 µM) | luciferase reporter transactivation (RARalpha (GAL4 fusion); concentration: 25 µM) | luciferase reporter transactivation (RARalpha (GAL4 fusion); concentration: 50 µM) | luciferase reporter transactivation (RARalpha (GAL4 fusion); concentration: 100 µM) | luciferase reporter transactivation (RARalpha (GAL4 fusion); concentration: 250 µM) | luciferase reporter transactivation (RARalpha (GAL4 fusion); concentration: 500 µM)
1 | OCCC(F)(F)C(F)(F)C(F)(F)C(F)(F)C(F)(F)C(F)(F)F [6:2 fluorotelomer alcohol] | 1.21 | 1.18 | 1.25 | 1.21 | 1.25 | 1.08 | 0.788 | 0.67 | 0.978 | 1.14 | 1.16 | 1.15 | 1.13 | 1.14 | 1.16 | 0.958 | 0.967 | 0.99 | 0.969 | 1.06 | 0.988 | 1.03 | 0.515 | 0.514 | 0.838 | 0.76 | 0.78 | 0.852 | 0.839 | 0.816 | 0.765 | 0.453 | 0.733 | 0.977 | 0.712 | 1.33 | 0.872 | 1.22 | 3.04 | 2.52
2 | O=C(O)C(F)(F)C(F)(F)C(F)(F)C(F)(F)F [perfluoropentanoic acid] | 1.1 | 1.06 | 1.07 | 1.12 | 1.09 | 1.01 | 0.977 | 1.21 | 0.74 | 0.915 | 0.998 | 0.941 | 0.928 | 0.859 | 1.07 | 1.1 | 1.14 | 1.1 | 1.16 | 1.07 | 1.15 | 0.924 | 0.889 | 0.974 | 0.827 | 0.802 | 0.877 | 0.876 | 0.872 | 0.893 | 0.706 | 0.495 | 1.54 | 1.5 | 1.11 | 1.34 | 1.37 | 1.61 | 1.66 | 1.97
